Reference: ChEMBL document CHEMBL1961873, “Compounds: GSK PKIS; Assays: Nanosyn kinase panel” (2012)

Key:
[1] = biological target: Sphingosine kinase 1 (Homo sapiens) (UniProt Q9NYA1); conditions: at 1 µM;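 further: mean SPHK1 inhibition value reported from the GSK PKIS kinase panel screen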
[2] = biological target: T1, Sphingosine kinase 2 (Homo sapiens) (UniProt Q9NRA0); conditions: at 0.1 µM
T1 sequence (whole entry): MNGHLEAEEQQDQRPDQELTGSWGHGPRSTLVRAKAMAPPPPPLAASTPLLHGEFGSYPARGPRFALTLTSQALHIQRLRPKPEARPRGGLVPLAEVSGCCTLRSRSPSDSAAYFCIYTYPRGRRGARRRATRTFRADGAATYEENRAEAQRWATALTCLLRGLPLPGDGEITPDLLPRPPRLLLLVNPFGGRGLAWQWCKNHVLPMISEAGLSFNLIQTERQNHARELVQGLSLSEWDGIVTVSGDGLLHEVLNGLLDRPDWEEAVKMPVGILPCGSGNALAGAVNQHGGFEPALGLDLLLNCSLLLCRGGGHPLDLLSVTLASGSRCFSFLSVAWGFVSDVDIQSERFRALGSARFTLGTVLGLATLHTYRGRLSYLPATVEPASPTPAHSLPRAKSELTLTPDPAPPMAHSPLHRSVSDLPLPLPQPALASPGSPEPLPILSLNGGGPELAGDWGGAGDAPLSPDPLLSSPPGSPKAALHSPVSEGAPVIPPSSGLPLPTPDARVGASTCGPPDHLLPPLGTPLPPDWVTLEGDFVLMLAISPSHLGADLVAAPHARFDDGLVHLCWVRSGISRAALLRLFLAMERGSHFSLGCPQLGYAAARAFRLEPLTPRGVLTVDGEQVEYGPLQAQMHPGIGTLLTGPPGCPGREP

[3] = biological target: T1, Sphingosine kinase 2 (Homo sapiens); conditions: at 1 µM
[4] = biological target: Casein kinase II subunit alpha (Homo sapiens) (UniProt P68400); conditions: at 0.1 µM
Chain of Casein kinase II subunit alpha (Homo sapiens) (P68400 whole entry, looked up): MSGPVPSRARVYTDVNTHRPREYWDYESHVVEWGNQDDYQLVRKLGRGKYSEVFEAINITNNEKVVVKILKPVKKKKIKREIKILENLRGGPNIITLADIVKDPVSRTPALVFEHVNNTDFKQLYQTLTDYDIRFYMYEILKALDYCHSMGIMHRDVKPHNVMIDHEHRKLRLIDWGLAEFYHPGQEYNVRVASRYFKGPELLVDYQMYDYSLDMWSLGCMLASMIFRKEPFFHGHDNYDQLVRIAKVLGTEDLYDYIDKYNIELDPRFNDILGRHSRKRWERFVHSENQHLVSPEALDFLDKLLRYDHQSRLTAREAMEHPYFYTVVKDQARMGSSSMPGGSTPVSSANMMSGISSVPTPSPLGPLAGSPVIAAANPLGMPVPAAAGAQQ

[5] = biological target: Casein kinase II subunit alpha (Homo sapiens) (UniProt P68400); conditions: at 1 µM
[6] = biological target: T2, Inhibitor of nuclear factor kappa-B kinase subunit alpha (Homo sapiens) (UniProt O15111); conditions: at 0.1 µM
T2 sequence (whole entry): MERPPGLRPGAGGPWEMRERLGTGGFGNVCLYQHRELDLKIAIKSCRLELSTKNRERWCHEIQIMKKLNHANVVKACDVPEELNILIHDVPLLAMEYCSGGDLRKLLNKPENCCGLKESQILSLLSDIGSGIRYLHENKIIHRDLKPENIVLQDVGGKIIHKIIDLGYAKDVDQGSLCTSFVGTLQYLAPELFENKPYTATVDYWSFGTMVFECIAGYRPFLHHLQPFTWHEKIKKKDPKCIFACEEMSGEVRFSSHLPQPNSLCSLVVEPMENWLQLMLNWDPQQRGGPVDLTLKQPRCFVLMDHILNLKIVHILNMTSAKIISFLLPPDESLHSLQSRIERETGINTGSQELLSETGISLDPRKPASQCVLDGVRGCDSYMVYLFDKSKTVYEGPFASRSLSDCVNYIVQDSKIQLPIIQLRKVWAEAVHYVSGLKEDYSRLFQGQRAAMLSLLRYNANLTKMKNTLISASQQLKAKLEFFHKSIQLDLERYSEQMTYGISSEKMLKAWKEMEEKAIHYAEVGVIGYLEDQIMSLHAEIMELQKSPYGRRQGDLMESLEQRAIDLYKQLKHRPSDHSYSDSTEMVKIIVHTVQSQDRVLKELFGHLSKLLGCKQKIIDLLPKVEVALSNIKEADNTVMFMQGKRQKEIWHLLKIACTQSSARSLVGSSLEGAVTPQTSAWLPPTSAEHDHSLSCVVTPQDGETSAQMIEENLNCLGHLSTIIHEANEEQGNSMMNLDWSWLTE

[7] = biological target: T2, Inhibitor of nuclear factor kappa-B kinase subunit alpha (Homo sapiens); conditions: at 1 µM
[8] = biological target: T3, Inhibitor of nuclear factor kappa-B kinase subunit beta (Homo sapiens) (UniProt O14920); conditions: at 0.1 µM
T3 sequence (whole entry): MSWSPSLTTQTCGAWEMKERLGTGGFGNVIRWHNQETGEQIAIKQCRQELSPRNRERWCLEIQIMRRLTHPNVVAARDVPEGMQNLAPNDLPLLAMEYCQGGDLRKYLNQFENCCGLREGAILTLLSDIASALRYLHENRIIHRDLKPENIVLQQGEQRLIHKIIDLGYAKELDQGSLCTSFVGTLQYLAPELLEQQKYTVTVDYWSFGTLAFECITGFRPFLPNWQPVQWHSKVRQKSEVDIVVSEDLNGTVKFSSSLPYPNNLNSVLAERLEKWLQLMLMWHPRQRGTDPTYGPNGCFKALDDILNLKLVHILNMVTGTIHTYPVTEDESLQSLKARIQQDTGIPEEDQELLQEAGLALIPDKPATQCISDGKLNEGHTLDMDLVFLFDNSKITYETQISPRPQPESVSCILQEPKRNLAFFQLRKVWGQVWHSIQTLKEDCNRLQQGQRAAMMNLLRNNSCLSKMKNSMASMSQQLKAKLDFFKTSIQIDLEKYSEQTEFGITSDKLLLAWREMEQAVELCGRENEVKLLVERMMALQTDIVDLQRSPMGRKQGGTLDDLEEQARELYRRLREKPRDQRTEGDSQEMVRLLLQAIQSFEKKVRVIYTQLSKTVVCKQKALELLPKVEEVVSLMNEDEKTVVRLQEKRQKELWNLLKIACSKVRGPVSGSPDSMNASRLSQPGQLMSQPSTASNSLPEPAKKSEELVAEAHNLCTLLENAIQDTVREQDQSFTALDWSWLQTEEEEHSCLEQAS

[9] = biological target: T3, Inhibitor of nuclear factor kappa-B kinase subunit beta (Homo sapiens); conditions: at 1 µM
[10] = biological target: T4, Inhibitor of nuclear factor kappa-B kinase subunit epsilon (Homo sapiens) (UniProt Q14164); conditions: at 0.1 µM;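 further: mean inhibition of IKKε reported, from the GSK PKIS dataset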
T4 sequence (whole entry): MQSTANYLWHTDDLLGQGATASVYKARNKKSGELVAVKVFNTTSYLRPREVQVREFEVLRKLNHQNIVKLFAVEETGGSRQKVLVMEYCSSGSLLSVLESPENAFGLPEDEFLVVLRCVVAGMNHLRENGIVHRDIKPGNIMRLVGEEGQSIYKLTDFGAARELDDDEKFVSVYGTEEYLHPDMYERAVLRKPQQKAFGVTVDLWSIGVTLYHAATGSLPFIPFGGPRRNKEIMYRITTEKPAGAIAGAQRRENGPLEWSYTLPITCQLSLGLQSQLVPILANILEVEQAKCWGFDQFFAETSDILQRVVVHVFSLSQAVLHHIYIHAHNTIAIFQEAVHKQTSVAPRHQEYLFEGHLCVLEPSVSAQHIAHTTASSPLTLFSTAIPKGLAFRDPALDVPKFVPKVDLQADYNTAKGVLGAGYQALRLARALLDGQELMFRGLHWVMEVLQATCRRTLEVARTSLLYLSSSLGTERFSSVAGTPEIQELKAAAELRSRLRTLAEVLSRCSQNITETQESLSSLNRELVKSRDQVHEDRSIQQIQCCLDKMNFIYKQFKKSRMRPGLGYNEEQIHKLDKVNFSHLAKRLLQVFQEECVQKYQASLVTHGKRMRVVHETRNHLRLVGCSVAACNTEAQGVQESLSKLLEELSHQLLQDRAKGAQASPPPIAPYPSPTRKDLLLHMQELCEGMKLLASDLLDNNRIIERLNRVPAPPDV

Chain of Sphingosine kinase 1 (Homo sapiens) (Q9NYA1 whole entry): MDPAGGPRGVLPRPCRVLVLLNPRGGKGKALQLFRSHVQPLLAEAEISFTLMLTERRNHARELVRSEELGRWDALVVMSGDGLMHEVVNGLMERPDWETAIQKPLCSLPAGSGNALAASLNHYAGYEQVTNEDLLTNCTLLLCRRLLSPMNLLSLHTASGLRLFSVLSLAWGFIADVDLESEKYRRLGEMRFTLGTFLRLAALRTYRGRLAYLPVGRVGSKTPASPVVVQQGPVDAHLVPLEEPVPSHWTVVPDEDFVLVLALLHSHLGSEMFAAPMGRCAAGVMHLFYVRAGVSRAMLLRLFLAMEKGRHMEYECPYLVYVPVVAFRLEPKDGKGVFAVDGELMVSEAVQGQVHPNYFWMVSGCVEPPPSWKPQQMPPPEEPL

Compound | inhibition [1] | inhibition [2] | inhibition [3] | inhibition [4] | inhibition [5] | inhibition [6] | inhibition [7] | inhibition [8] | inhibition [9] | inhibition [10]
NS(=O)(=O)c1ccc(N/N=C2\C(=O)Nc3ccc(C(=O)NCCCn4ccnc4)cc32)cc1 | -2.65% | 0.75% | -2.51% | 6.89% | 21% | 2.62% | 0.02% | 12.3% | 14.7% | 10.8%
O=C1Nc2ccc(I)cc2C1=Cc1cc(Br)c(O)c(Br)c1 | 0.73% | -0.66% | 3.26% | 4.28% | 17.9% | 1.76% | 3.02% | 1.64% | 3.61% | 10.2%
COc1ccc2ncn(-c3cc(O[C@H](C)c4ccccc4Cl)c(C(N)=O)s3)c2c1 | -2.39% | -0.22% | 0.79% | 5.1% | 3.41% | 7.01% | 6.42% | 6.12% | 4.8% | 5.23%
CCc1ccc(Oc2nccc(-c3c(-c4ccc(F)cc4)ncn3C3CCNCC3)n2)cc1 | 11.5% | 1.25% | 0.72% | 3.17% | 4.14% | -3.32% | -1.04% | 3.54% | 4.07% | 8.2%
NC(=O)c1cc(-c2ccc(F)cc2)cc(-c2ccncc2)c1N | 4.1% | 1.03% | -1.1% | 3.42% | 8.62% | – | – | – | – | 6.05%
COc1ccc(-c2ccc3c(NC(=O)C4CC4)n[nH]c3n2)cc1 | -0.43% | -0.3% | 1.99% | 3.46% | 8.9% | 9.58% | 7.37% | 4.51% | 4.44% | 6.37%
O=C(Nc1n[nH]c2nc(-c3ccco3)ccc12)C1CC1 | -1.96% | 0.87% | -0.13% | 0.99% | -0.44% | 4.36% | -0.84% | -0.41% | -0.38% | -0.37%
NS(=O)(=O)c1ccc(N/N=C2\C(=O)Nc3ccc(-c4cnco4)cc32)cc1 | 1.01% | 1.12% | -1.25% | 5.69% | 15.2% | 1.42% | 35.1% | 2.62% | 10.4% | 5.68%
Cc1ccc(C(=O)NC(C)C)cc1-c1ccc(C(=O)NCC2CC2)cc1 | -2.98% | -1.05% | 1.77% | 7.28% | 0.22% | 2.97% | -1.81% | -0.39% | -1.83% | -5.06%
CCC(=O)Nc1ccc(C)c(-c2ccc(C(=O)NCC3CC3)cc2)c1 | 0.8% | -0.3% | 0.9% | – | 2.11% | 10.5% | 7.65% | 5.07% | 5.57% | 9.75%
Cc1nnc(-c2ccc(C)c(-c3ccc(C(=O)NCc4ccc(Cl)cc4)cc3)c2)o1 | -3.95% | 0.02% | 0.44% | 2.9% | 5.39% | 8.21% | 5.98% | 6.95% | 4.95% | 5.66%
Fc1ccc(-c2ncn(CCCN3CCOCC3)c2-c2ccncc2)cc1 | -2.07% | -0.81% | -0.25% | -2.49% | -6% | – | -8.87% | 7.22% | 3.34% | 4.58%
CCS(=O)(=O)c1ccc(OC)c(Nc2ncc(-c3ccccc3Cl)o2)c1 | -2.06% | 0% | -1.74% | 3.8% | 23.3% | 2.45% | 3.42% | 1.4% | -0.23% | 3.21%
CS(=O)(=O)CCNCc1cc(-c2cc3c(Nc4ccc(OCc5cccc(F)c5)c(Cl)c4)ncnc3s2)cs1 | 3.45% | -0.27% | 0.36% | – | 2.87% | 10.9% | 9.95% | 7.54% | 6.76% | 6.48%
C#Cc1cccc(Nc2ncnc3ccc(OCCCCNCCS(C)(=O)=O)cc23)c1 | -0.99% | -0.09% | 0.04% | 4.02% | 9.21% | 5.89% | 12.2% | 6.73% | 9.06% | 7.86%
COc1cccc(-n2cnc3c(N/N=C/c4ccncc4)ncnc32)c1 | 0.02% | 0.58% | -0.25% | 0.97% | 10.8% | 0.84% | -1.74% | 1.12% | 3.32% | 3.81%
c1ccc(-c2n[nH]cc2-c2ccnc(-c3ccc(OCCN4CCOCC4)cc3)c2)nc1 | -1.7% | 0.79% | -2.14% | -3.28% | -4.72% | -2.42% | -8.48% | -4.16% | -6.86% | -5.44%
COc1cccc(/C=N/Nc2ncnc3c2cnn3-c2cccc(OC)c2)c1 | 0.34% | -0.71% | -0.63% | 5.99% | 3.05% | 7.48% | -3.48% | 6.4% | 6% | 4.37%
